{"source": "PubChem BioAssay (EPA / NIEHS)", "note": "“And” between values parts separate entries of the source, which are not always exact repeats. Identical values can stand only once. Some structures have more than one record in an assay (separate samples or runs), and their calls can disagree. The source made the active and inactive calls. The calls were made as follows: active = hit-call score of the fitted dose curve at least 0.9, where 1 is the maximum; inactive = score below 0.9.", "data": [{"read-out": "CD69, CD69 (gene 969)", "assay": "BSK_LPS_CD69: BioMAP Diversity Plus: LPS Assay for CD69 Biomarker Activity (AID 2284303)", "details": "primary human HUVEC with PBMC", "experimental": "BSK_LPS is a cell-based, multiplexed-readout assay that uses umbilical vein endothelium and peripheral blood mononuclear cells, a human vascular primary cell co-culture, with measurements taken at 24 hours after chemical dosing in a 96-well plate.BSK_LPS_CD69 is an assay component measured in the BSK_LPS assay. It measures CD69 antibody related to regulation of gene expression using ELISA technology.Data from the assay component BSK_LPS_CD69 was analyzed at the endpoint, BSK_LPS_CD69, in the positive analysis fitting direction relative to DMSO as the negative control and baseline of activity. Using a type of binding reporter, gain or loss-of-signal activity can be used to understand protein changes. To generalize the intended target to other relatable targets, this assay endpoint is annotated to the 'cytokine' intended target family, where the subfamily is 'inflammatory factor'.\nThe levels of cell surface (or secreted, indicated by the prefix \"s\") biomarker endpoints were measured by ELISA. Overt cytotoxicity to cells in confluent adherent cultures (all systems other than the BT system) was assessed by measuring total protein levels using sulforhodamine B (SRB) staining in parallel cultures at the time of biomarker measurements, indicated as SRB endpoints. For proliferation assays for adherent cell types, individual cell types are cultured at sub-confluence and relative cell numbers quantified by SRB staining at time points optimized for each system (48 h: 3C and CASM3C systems; 72 h: BT and HDF3CGF systems; 96 h: SAg system). SRB was performed by staining cells with 0.1% SRB after fixation with 10% TCA and reading wells at 560 nm.Viability and proliferation of PBMC (T cells) was quantified by Alamar Blue reduction for the SAg and BT systems. For PBMC viability (referred to as PBMC Cytotoxicity within the assay endpoint names), cells were plated (75,000/well in a 96-well plate) and then chemical samples added for 1 h before addition of activators, SEB and TSST-1 (20 ng/mL final concentration each). Cells were incubated for 90 h. Then, Alamar Blue (20 uL/well) (Invitrogen, Cat DAL1100) was added for 6 h, and the plates were read with a fluorescence microplate reader at 546/580 nm (excitation/emission). For PBMC proliferation, cells were plated and activated as above but incubated for only 16 h prior to addition of Alamar Blue. Plates were read after 6 h.", "values": [{"smiles": "O=S(=O)(Cl)C(F)(F)C(F)(F)C(F)(F)C(F)(F)C(F)(F)C(F)(F)C(F)(F)C(F)(F)F", "outcome": "inactive"}, {"smiles": "C=CC(=O)OCCC(F)(F)C(F)(F)C(F)(F)C(F)(F)F", "outcome": "inactive"}, {"smiles": "OCC(F)(F)C(F)(F)C(F)(F)C(F)(F)C(F)(F)C(F)(F)CO", "outcome": "inactive"}, {"smiles": "O=C(O)CCC(F)(F)C(F)(F)C(F)(F)F", "outcome": "inactive"}, {"smiles": "CNS(=O)(=O)C(F)(F)C(F)(F)C(F)(F)C(F)(F)C(F)(F)C(F)(F)C(F)(F)C(F)(F)F", "outcome": "inactive"}, {"smiles": "O=C(O)C(F)(F)C(F)(F)C(F)(F)C(F)(F)C(F)(F)C(F)(F)C(F)F", "outcome": "inactive"}, {"smiles": "OCCCCC(F)(F)C(F)(F)C(F)(F)C(F)(F)F", "outcome": "inactive"}, {"smiles": "O=C(O)C(F)(F)C(F)(F)C(F)(F)OC(F)(C(F)(F)F)C(F)(F)F", "outcome": "inactive"}, {"smiles": "O=C(O)CCC(F)(F)C(F)(F)C(F)(F)C(F)(F)C(F)(F)C(F)(F)C(F)(F)F", "outcome": "inactive"}, {"smiles": "NS(=O)(=O)C(F)(F)C(F)(F)C(F)(F)C(F)(F)C(F)(F)C(F)(F)F", "AC50": "26 µM (active) and 22.3 µM (active)"}, {"smiles": "CCOC(=O)CC(=O)C(F)(F)C(F)(F)F", "outcome": "inactive"}, {"smiles": "NC(=O)C(F)(F)C(F)(F)C(F)(F)F", "outcome": "inactive"}, {"smiles": "OC(O)C(F)(F)C(F)(F)F", "outcome": "inactive"}, {"smiles": "OCC(O)CC(F)(F)C(F)(F)C(F)(F)C(F)(F)F", "note": "(stereo not given)", "outcome": "inactive", "AC50": "0.22 µM (active)"}, {"smiles": "NC(O)(C(F)(F)F)C(F)(F)F", "AC50": "1.45 µM (active)", "outcome": "inactive"}, {"smiles": "C=CC(=O)OCC(F)(F)C(F)(F)C(F)(F)COC(=O)C=C", "AC50": "15.9 µM (active) and 10.5 µM (active)"}, {"smiles": "O=C(O)C(F)(F)C(F)(F)C(F)(F)OC(F)(F)F", "outcome": "inactive"}, {"smiles": "O=S(=O)(O)CCC(F)(F)C(F)(F)C(F)(F)C(F)(F)F", "outcome": "inactive"}, {"smiles": "NCC(F)(F)C(F)(F)C(F)(F)C(F)(F)C(F)(F)C(F)(F)C(F)(F)C(F)(F)F", "outcome": "inactive"}, {"smiles": "O=S(=O)(OCC(F)(F)F)C(F)(F)C(F)(F)C(F)(F)C(F)(F)F", "AC50": "30 µM (active) and 890 nM (active)"}, {"smiles": "O=C(Cl)C(F)(F)C(F)(F)C(F)(F)C(F)(F)C(F)(F)C(F)(F)C(F)(F)F", "outcome": "inactive"}, {"smiles": "CN(C(=O)C(F)(F)C(F)(F)C(F)(F)F)[Si](C)(C)C", "outcome": "inactive"}, {"smiles": "FC(F)(F)C(F)(F)C(F)(F)CC1CO1", "note": "(stereo not given)", "outcome": "inactive"}, {"smiles": "C=CC(=O)OCC(F)(F)C(F)(F)C(F)(F)C(F)(F)C(F)(F)C(F)(F)C(F)(F)C(F)F", "AC50": "23.2 µM (active)", "outcome": "inactive"}, {"smiles": "OCC(O)CC(F)(F)C(F)(F)C(F)(F)C(F)(F)C(F)(F)C(F)(F)C(F)(F)C(F)(F)F", "note": "(stereo not given)", "outcome": "inactive"}, {"smiles": "NC(=O)C(F)(F)C(F)(F)C(F)(F)C(F)F", "outcome": "inactive"}, {"smiles": "O=C(F)C1(F)C(F)(F)C(F)(F)C(F)(F)C(F)(F)C1(F)F", "outcome": "inactive"}, {"smiles": "O=C(O)C(F)(F)OC(F)(F)C(F)(F)OC(F)(F)C(F)(F)OC(F)(F)F", "outcome": "inactive"}, {"smiles": "OCC(F)(F)C(F)(F)C(F)(F)C(F)(F)C(F)(F)C(F)(F)C(F)(F)C(F)(F)CO", "outcome": "inactive"}, {"smiles": "CCN=C1C=CC(=C(c2ccc(N(CC)CC)cc2)c2ccc(N(CC)CC)cc2)c2ccccc21", "AC50": "1.16 µM (active) and 1.01 µM (active)"}, {"smiles": "O=C(O)C(F)(F)C(F)(F)C(F)(F)C(=O)O", "outcome": "inactive"}, {"smiles": "CCN(CCO)S(=O)(=O)C(F)(F)C(F)(F)C(F)(F)C(F)(F)C(F)(F)C(F)(F)C(F)(F)C(F)(F)F", "AC50": "8.1 µM (active) and 7.79 µM (active)"}, {"smiles": "O=S(=O)(O)CCC(F)(F)C(F)(F)C(F)(F)C(F)(F)C(F)(F)C(F)(F)C(F)(F)C(F)(F)F", "outcome": "inactive"}, {"smiles": "NC(=O)C(F)(F)C(F)(F)C(F)(F)C(F)(F)C(N)=O", "outcome": "inactive"}, {"smiles": "NC(=O)C(F)(F)C(F)(F)C(F)(F)C(F)(F)C(F)(F)C(F)(F)C(F)(F)F", "outcome": "inactive"}, {"smiles": "FC(F)(F)C(F)(F)C(F)(F)C(F)(F)C(F)(F)C(F)(F)CC[Si](Cl)(Cl)Cl", "outcome": "inactive"}, {"smiles": "O=C(Cl)C(F)(F)C(F)(F)C(F)(F)C(F)(F)C(F)(F)C(F)(F)F", "outcome": "inactive"}]}]}
